In the library only some 11% were active in any assay of this set; here they are far more common.
G9a block: blocks human histone lysine methyltransferase G9a. actives 8.8% (n = 350,000). Potency, µM (doses to about 102 µM), for the others: at the highest dose activity, negative = inhibition, hits mostly inhibitors. G9a H3K9 monomethylation, AlphaScreen, 2 h. Q96KQ7; note: % is set by controls: 0 for no effect and ±100 for the full control effect; nearly all actives have a fitted effect of over 75% in size
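G9a (20 nM) was preincubated 15 min with compound, then reacted 2 h at room temperature with 500 nM biotin-H3K9 peptide and 20 µM SAM. Monomethyl-H3K9 detected by AlphaScreen using anti-H3K9me1 antibody.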
JMJD2A Tudor inh: blocks the human JMJD2A Tudor domain. Potency, µM (top dose mostly 114 µM), for inactives: at the highest dose activity change, negative = inhibition, actives largely listed as inhibitors. AlphaScreen JMJD2A-Tudor / H3K4me3 peptide binding. O75164. AID 504339. actives 4.4% (n = 390,000); note: % is set by controls: 0 for no effect and ±100 for the full control effect; nearly all actives have a fitted effect of over 50% in size
L3MBTL1 block: L3MBTL1 (human) inhibition; Q9Y468; AlphaScreen L3MBTL1–H3K9me1 peptide binding; Potency, µM (doses to about 57.1 µM), without a hit: at the top dose activity, negative = inhibition, actives largely listed as inhibitors; actives 0.66% (n = 230,000); AID 485360; note: % is set by controls: 0 for no effect and ±100 for the full control effect; nearly all actives have a fitted effect of over 60% in size
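Displacement of a biotinylated histone H3(1-15) peptide monomethylated at Lys9 (75 nM) from L3MBTL1 (50 nM) was measured by AlphaScreen after a 30 min room-temperature compound incubation; cefsulodin titration served as intraplate control.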
BAZ2B inh: BAZ2B (human) inhibition; Potency, µM (top dose mostly 114 µM), inactives show at the highest dose activity change, negative = inhibition, usual class: inhibitors; actives 4.4% (n = 360,000); Q9UIF8; AlphaScreen BAZ2B-H3K14Ac peptide displacement; AID 504333; note: % is set by controls: 0 for no effect and ±100 for the full control effect; nearly all actives have a fitted effect of over 60% in size
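BAZ2B (50 nM) with biotin-H3(5-23)K14Ac peptide (50 nM) in PBS pH 7.4, 0.01% Tween-20, preformed 30 min, then compound 30 min at room temperature; top concentration 110uM. AlphaScreen streptavidin donor/nickel chelate acceptor beads (10 ug/mL final), 20 min dark, signal read.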
HP1b binding inh: inhibitors of HP1-beta chromodomain binding to methylated histone tails; P83916; AlphaScreen HP1-beta / biotin-H3K9me3 peptide binding; Potency, µM (doses to about 114 µM), without a hit: at the highest dose activity change, negative = inhibition, actives largely listed as inhibitors; actives 0.56% (n = 390,000); AID 540317; note: nearly all actives have a fitted effect of over 70% in size
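AlphaScreen: HP1-beta (50 nM) preformed 30 min with biotin-H3(1-18)K9me3 peptide (50 nM) in PBS pH 7.4, 0.01% Tween-20. Compound added for 30 min at RT, then streptavidin donor/nickel chelate acceptor beads (10 ug/mL) for 30 min.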
Numbers without * were called inactive; ? = inconclusive; . = not tested or not shown; [ ] = remark or other dose. Calls come from the whole dose curve; as a rule, active = well fitted inhibition curve with a large enough effect; inconclusive = small, poorly fitted or top-dose-only effect; inactive = no such curve, though single readings can be large or run the other way. Potency is the fitted concentration of half-maximal effect.

SMILES	G9a block	JMJD2A Tudor inh	L3MBTL1 block	BAZ2B inh	HP1b binding inh
COc1cc(-c2noc(CN3CCN(c4cccc(Cl)c4)CC3)n2)cc(OC)c1OC	-24%[59 µM]	-22%	.	?	16%
COc1cccc(-c2nc(SCC(=O)NCC3CCCO3)c(-c3ccc(Cl)cc3)[nH]2)c1 (stereo not given)	-28%[59 µM]	-16%	.	-9%	0%
CNC(=O)c1ccc(NC(=O)CN2c3cccc4cccc(c34)S2(=O)=O)cc1	45µM*	-16%	3%	0%	-3%
O=C(O)c1ccc(CN2C(=O)c3cccc4c([N+](=O)[O-])ccc(c34)C2=O)cc1	45µM*	?	.	50µM*	5%
O=C(N/N=C1\CC2CC=CC12)c1ccccc1Cl (stereo not given)	-9%	-9%	6%	-20%	19%
NC(=O)CC(NC(=O)c1ccccc1)c1ccc(NC2CCCCCCC2)c([N+](=O)[O-])c1 (stereo not given)	.	-32%	-7%	?	40%
COc1cnc(-c2ccccn2)nc1Oc1c(C)cccc1C	?	-25%	?	22µM*	32%
S=C1NNC2(CC3CC2C2CCCC32)NN1 (stereo not given)	1.8µM*	?	-7%	-23%	-5%
CN1CC(C(=O)O)Cc2c1ccc1ccccc21 (stereo not given)	20µM*	-17%	-15%	-33%	24%
Cc1cc2c(s1)c1cnn(Cc3ccccc3C)c(=O)c1n2C	.	-2%	.	.	.
CO[C@H]1C[C@@H]2CC[C@@H](C)[C@@](O)(O2)C(=O)C(=O)N2CCCC[C@H]2C(=O)O[C@H]([C@H](C)C[C@@H]2CC[C@@H](O)[C@H](OC)C2)CC(=O)[C@H](C)/C=C(/C)[C@@H](O)[C@@H](OC)C(=O)[C@H](C)C[C@H](C)C=C/C=C\C=C/1C	.	-35%	.	.	16%
O=c1c2sc3ccccc3c2n(Cc2ccc(F)cc2)c(=O)n1Cc1ccco1	-6%[59 µM]	-15%	.	-15%	23%
COCCCNC(=O)Cn1cc(C(C)=O)c2ccccc21	-4%	-11%	8%	6%	12%
Cc1ccccc1CNC(=O)CCCn1c(=O)c2cccn2c2ccccc21	10%[59 µM]	-12%	.	15%	60%
COc1ccc2ccccc2c1CNCc1ccc(C)cc1	50µM*	22µM*	-8%	?	?
COc1ccccc1CCNC(=O)c1ccc(NC(=O)N2CC(C)Sc3ccccc32)cc1 (stereo not given)	3%[59 µM]	-26%	.	-13%	16%
Cc1cc(C)n2nc(CNC(=O)c3ccccc3Cl)nc2n1	6%[59 µM]	2%	.	-1%	32%
O=C1OC(c2ccc(F)cc2)=C/C1=C\c1ccc(O)cc1	35µM*	-16%	4%	-4%	7%
C#CCOc1ccc(/C=C2/C(=O)NN(c3ccc(F)cc3)C2=O)cc1OC	35µM*	-23%	.	-16%	14%
O=C(N=C1SC2CS(=O)(=O)CC2N1c1ccc(Cl)cc1Cl)C1CCCO1 (stereo not given)	3%	-3%	.	-7%	37%
CCOC(=O)CCNC(=O)N1CCCC(N(C)CCc2ccc(OC)c(OC)c2)C1 (stereo not given)	6%	-2%	-1%	9%	18%
COc1ccc(C(=O)NC(=S)Nc2ccc(CN3CCCCC3)cc2)cc1Cl	13µM*	?	-3%	?	-34%
Cc1cc(C)c(OCC(=O)Nc2ccc(S(=O)(=O)N3CCOCC3)cc2)c(C)c1	45µM*	-18%	.	-16%	9%
Cc1c(F)c(N2CCNC(C)C2)cc2c1c(=O)c(C(=O)O)cn2C1CC1 (stereo not given)	-23%[12.7 µM]	.	.	.	.
COc1ccc(NC(=O)COC(=O)c2ccccc2SCC(=O)N2CCCC2)cc1	40µM*	4%	10%	4%	29%
COc1ccccc1CNC(=O)c1ccc(N2CCCC2)c(NC(=O)NCc2ccc(F)cc2)c1	32%[59 µM]	-5%	.	18%	67%
